# Laboratory results from PubChem BioAssay (Tox21).
# Results filed as inconclusive are left out. Where a call stands in place of a potency, no number is given. Activity calls are given as the source filed them. The call rests on the fitted dose curve; in most records, active means well fitted curve in the direction sought with a large enough effect in the repeat runs; inconclusive means weak or mixed curves; inactive means no such curve, though single readings can be large; an effect the other way counts as inactive or inconclusive.
# Assays:
# [1] = molecular target: Cytochrome P450 2C9 (Homo sapiens) (UniProt P11712); test: Cytochrome P450 Family 2 Subfamily C Member 9 (CYP2C9) small molecule antagonists: luciferase reporter qHTS assay (AID 1671198); further: potency means the concentration at half of the fitted maximal effect
# Cytochrome P450 2C9 (Homo sapiens), sequence (P11712 whole entry, looked up): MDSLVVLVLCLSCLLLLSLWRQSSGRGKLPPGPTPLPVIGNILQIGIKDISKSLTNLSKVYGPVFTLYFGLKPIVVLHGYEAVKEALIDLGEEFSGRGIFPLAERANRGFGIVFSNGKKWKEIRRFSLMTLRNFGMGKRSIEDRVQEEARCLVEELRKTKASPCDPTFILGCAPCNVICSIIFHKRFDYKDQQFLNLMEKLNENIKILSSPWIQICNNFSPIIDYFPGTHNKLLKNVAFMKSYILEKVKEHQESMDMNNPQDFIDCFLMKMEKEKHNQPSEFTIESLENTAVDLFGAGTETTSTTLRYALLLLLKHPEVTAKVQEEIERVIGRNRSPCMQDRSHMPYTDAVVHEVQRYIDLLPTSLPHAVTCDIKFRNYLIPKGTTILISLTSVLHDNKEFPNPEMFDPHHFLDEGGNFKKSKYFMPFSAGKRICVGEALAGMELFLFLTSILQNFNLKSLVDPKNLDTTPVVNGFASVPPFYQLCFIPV
# Method in brief: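 CYP2C9 activity was measured with a P450-Glo proluciferin substrate. Enzyme–substrate mix was held with compound for 10 min at room temperature, then NADPH regeneration solution was added for 1 h at 37C. Luciferin product was read as luminescence.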
# [2] = molecular target: Voltage-gated inwardly rectifying potassium channel KCNH2 (Homo sapiens) (UniProt Q12809); test: Human Ether-a-go-go-Related Gene (hERG) channel small molecule antagonists: fluorescence cell-based qHTS assay (AID 1671200);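 further: hERG-expressing U2OS cells given a thallium stimulus after FluxOR II dye loading; series mostly up to about 77 µM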
# Voltage-gated inwardly rectifying potassium channel KCNH2 (Homo sapiens), sequence (Q12809 whole entry, looked up): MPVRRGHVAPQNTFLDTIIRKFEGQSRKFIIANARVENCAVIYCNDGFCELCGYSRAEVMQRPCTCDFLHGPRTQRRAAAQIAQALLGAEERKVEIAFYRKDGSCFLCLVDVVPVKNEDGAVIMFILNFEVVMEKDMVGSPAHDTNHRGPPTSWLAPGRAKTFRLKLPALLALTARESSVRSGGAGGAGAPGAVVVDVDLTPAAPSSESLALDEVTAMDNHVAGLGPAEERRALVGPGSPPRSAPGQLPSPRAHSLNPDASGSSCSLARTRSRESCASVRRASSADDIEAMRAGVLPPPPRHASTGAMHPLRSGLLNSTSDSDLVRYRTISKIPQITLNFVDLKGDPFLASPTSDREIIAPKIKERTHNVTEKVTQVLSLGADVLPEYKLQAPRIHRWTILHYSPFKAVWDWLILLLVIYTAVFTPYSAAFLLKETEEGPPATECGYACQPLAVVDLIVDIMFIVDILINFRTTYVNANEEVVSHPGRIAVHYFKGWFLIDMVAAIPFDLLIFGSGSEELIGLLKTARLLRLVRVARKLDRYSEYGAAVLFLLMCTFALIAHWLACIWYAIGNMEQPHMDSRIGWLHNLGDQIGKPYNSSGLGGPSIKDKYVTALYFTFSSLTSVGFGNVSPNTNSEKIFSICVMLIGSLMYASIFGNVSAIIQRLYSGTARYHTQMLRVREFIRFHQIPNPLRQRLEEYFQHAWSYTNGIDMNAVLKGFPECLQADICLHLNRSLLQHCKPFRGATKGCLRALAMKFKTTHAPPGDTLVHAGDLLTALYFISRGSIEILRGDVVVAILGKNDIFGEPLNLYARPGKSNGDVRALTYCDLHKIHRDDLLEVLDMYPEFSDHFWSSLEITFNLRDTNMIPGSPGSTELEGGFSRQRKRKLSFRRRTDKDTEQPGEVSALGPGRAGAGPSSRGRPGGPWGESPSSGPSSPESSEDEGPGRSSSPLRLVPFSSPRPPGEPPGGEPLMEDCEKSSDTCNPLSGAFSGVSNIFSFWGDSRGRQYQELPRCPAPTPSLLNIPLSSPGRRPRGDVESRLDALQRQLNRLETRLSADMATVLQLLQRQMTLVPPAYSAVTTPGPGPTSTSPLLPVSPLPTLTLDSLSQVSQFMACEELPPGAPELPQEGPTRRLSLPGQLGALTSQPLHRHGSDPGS
# Method in brief: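 First, 1000 cells per well are seeded and cultured overnight at 37 C. Next, FluxOR II dye is loaded for 1 h at room temperature, protected from light. After 10 more minutes, stimulus is added and fluorescence is read.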
# [3] = molecular target: Cytochrome P450 3A4 (Homo sapiens) (UniProt P08684); test: Cytochrome P450 Family 3 Subfamily A Member 4 (CYP3A4) small molecule antagonists: luciferase reporter qHTS assay (AID 1671201); further: potency means the concentration at half of the fitted maximal effect
# Cytochrome P450 3A4 (Homo sapiens), sequence (P08684 whole entry, looked up): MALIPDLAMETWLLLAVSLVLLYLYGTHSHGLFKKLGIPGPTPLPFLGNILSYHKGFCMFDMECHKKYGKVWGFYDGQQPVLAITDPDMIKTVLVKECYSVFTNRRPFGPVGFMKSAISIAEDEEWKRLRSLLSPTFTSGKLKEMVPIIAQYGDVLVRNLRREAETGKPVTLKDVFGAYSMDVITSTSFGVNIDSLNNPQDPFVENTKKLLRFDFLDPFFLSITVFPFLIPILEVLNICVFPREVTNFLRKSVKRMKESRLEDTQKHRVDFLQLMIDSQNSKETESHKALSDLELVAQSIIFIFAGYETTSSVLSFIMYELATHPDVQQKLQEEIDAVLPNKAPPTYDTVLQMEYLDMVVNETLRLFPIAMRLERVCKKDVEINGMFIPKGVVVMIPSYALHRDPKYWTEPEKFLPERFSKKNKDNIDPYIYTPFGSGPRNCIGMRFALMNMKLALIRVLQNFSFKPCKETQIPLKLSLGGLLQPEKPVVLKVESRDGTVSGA
# Method in brief: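 Enzyme and proluciferin substrate are mixed with test chemicals for 10 min, then NADPH regeneration system drives turnover for 1 h at room temperature. A detection reagent halts the reaction; luminescence after 20 min gives relative activity.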
# Further: nearly all actives have a fitted effect of over 50% in size.
Structure (SMILES),Potency [1],Potency [2],Potency [3]
CSc1ccc(C(=O)c2[nH]c(=O)[nH]c2C)cc1,inactive,inactive,inactive
CC(C)=CCOc1ccc(/C=C/C(=O)c2ccc(OCC=C(C)C)cc2OCC(=O)O)cc1,15.5 µM (active),inactive,inactive
O=C(O)c1ccc(Cl)c(Cl)c1,inactive,,inactive
CC(=O)OCC(C)OC(C)=O (centres undefined),inactive,,inactive
Cc1cc(O)c(C(C)(C)C)cc1C(C)(C)C,28.3 µM (active),,31.7 µM (active)
NC(=O)N1C(=O)C(C(=O)c2cc(Cl)cs2)c2cc(F)c(Cl)cc21 (centres undefined),6.33 µM (active),inactive,5.03 µM (active)
CCCCN(CCCC)C(=O)N(CCCC)CCCC,inactive,,5.03 µM (active)
Nc1ccccc1O,27.9 µM (active),,31.3 µM (active)
COc1cc(/C=C/C(=O)O[C@H]2CC[C@]34C[C@]35CC[C@]3(C)[C@@H]([C@H](C)CCC=C(C)C)CC[C@@]3(C)[C@@H]5CC[C@H]4C2(C)C)ccc1O,inactive,,inactive
CCCCCCCCCCCCCCCCCC[N+](C)(C)C,63.5 µM (active),,71.2 µM (active)
C=C(C)C(=O)OCC(O)COc1ccc(C(C)(C)c2ccc(OCC(O)COC(=O)C(=C)C)cc2)cc1 (centres undefined),3.99 µM (active),inactive,inactive
CCCCCCCCCCC=O,inactive,inactive,inactive
CCC(N)(CO)CO,inactive,inactive,inactive
C/C=C1/C(=O)C[C@H]2[C@@H]3CCC4=CC(=O)CC[C@]4(C)[C@H]3CC[C@]12C,31.6 µM (active),,inactive
